Laboratory results from PubChem BioAssay (Tox21).
Results filed as inconclusive are left out. Where a call stands in place of a potency, no number is given. Unmarked numbers belong to inactive results. Activity calls are given as the source filed them. The call rests on the fitted dose curve; in most records, active means well fitted inhibition curve with a large enough effect in the signal ratio in the repeat runs (not every such curve was filed as active); inconclusive means weak or mixed curves, or effect the other way; inactive means flat fitted curve, though single readings scatter; the % refers to the signal ratio.
Potency means the concentration at half of the fitted maximal effect.

Experiment: cAMP Responsive Elements (CRE) small molecule antagonists, cell-based qHTS assay (AID 1963591)
Settings: CRE-bla HEK293T, beta-lactamase FRET ratio; series mostly up to 92.4 µM
Description: U.S. Tox21 Program National Center for Advancing Translational Sciences [NCATS] Division of Preclinical Innovation [DPI] U.S. Environmental Protection Agency [EPA] National Institutes of Environmental Health Sciences [NIEHS] National Toxicology Program [NTP] U.S. Food and Drug Administration [FDA] Tox21 Assay Overview: CREB (cyclic-AMP Responsive Element Binding Protein) is a cellular transcription factor. It binds to certain DNA sequences called cAMP Responsive Elements (CRE) and regulates the transcription of the genes. […] This cell line can be used to find agonists/antagonists of the cyclic AMP signaling pathway. The activation of the report gene under culture conditions can be detected by fluorescence intensity. This cell line has been used to screen the Tox21 10K compound library to […].
Tox21 Assay Protocol Summary: CRE-bla Hek 293T cells were suspended in assay medium (DMEM containing 10% dialyzed FBS, 0.1 mM NEAA, 1 mM sodium pyruvate and 25 mM HEPES) and dispensed at 2,000 cells/4 uL /well into 1536-well black wall/clear bottom plates using a Multidrop Combi (ThermoFisher Scientific, Waltham, MA) dispenser. After the assay plates were incubated at 37 C/5% CO2 for 18 hrs, 23 nL of compounds dissolved in DMSO, positive controls or DMSO only was transferred to the assay plate by a pintool workstation (Kalypsys, San Diego, CA), followed by addition of 1 […] uL of 1.25uM NKH477 (0.25 uM as final concentration) in assay medium using a Flying Reagent Dispenser (Aurora Discovery, San Diego, CA). The plates were incubated at 37 C and 5% CO2 for 3 hrs. Then 1 uL of LiveBLAzer B/G FRET substrate (Invitrogen, Carlsbad, CA) was added to each well using Bioraptr Flying Reagent Dispenser (FRD, Aurora Discovery, San Diego, CA). The plates were incubated at room temperature for 2 h.
With `CC(=O)NC1CCSC1=O` (stereo not given) the Potency was “inactive”. For `O=C(O)c1c(Cl)ccc2cc(Cl)cnc12`, the Potency was “inactive”. In the case of `Clc1ccc(-c2ccccc2)cc1`, the Potency is reported as “inactive”. With `CC(C)N(C(=O)SC/C(Cl)=C/Cl)C(C)C` the Potency was “inactive”. For `CCSC(=O)Cl`, the Potency was “inactive”. In the case of `Nc1ccc(Cl)cc1C(=O)c1ccccc1`, the Potency is reported as “inactive”. With `C[N+](C)(C)CCOC(=O)C(O)(c1ccccc1)c1ccccc1` the Potency was “inactive”. For `COc1cccc2c1C(=O)c1c(O)c3c(c(O)c1C2=O)C[C@@](O)(C(=O)CO)CC3OC1CC(N2CCOC(OC)C2)C(O)C(C)O1` (stereo not given in full), the Potency was 1.19 µM (active). For `CN1CCc2cc(Cl)c(O)cc2[C@H]2c3ccccc3CC[C@@H]21`, the Potency was “inactive”. With `CCCCOC(C)=O` the Potency was “inactive”. In the case of `Cc1ncsc1CCCl`, the Potency is reported as “inactive”. In the case of `CCC(OC(C)=O)C(CC(C)NC)(c1ccccc1)c1ccccc1` (stereo not given), the Potency is reported as “inactive”. With `[O-][Cl+3]([O-])([O-])O` the Potency was “inactive”. In the case of `N#CN`, the Potency is reported as “inactive”. For `CCC(C)Br` (stereo not given), the Potency was “inactive”. With `Clc1ccccc1-c1ccccc1Cl` the Potency was “inactive”. For `C=CC(=C)C`, the Potency was “inactive”. With `CCCN(CC1CC1)c1c([N+](=O)[O-])cc(C(F)(F)F)cc1[N+](=O)[O-]` the Potency was “inactive”. With `CCC(CC)(CNC(=O)CCCO)c1cccc(OC)c1` the Potency was “inactive”. In the case of `O=C(O)C(O)C(O)C(=O)O` (stereo not given), the Potency is reported as “inactive”. In the case of `NC(=O)C(Cl)(Cl)Cl`, the Potency is reported as “inactive”. For `CCCCCCBr`, the Potency was “inactive”. For `CON(C)C(=O)Nc1ccc(Br)c(Cl)c1`, the Potency was “inactive”. For `O=C(NC(=O)c1c(F)cccc1F)Nc1cc(Cl)c(OC(F)(F)C(F)F)c(Cl)c1`, the Potency was “inactive”. With `Cc1nc2ccccc2c(=O)n1-c1ccccc1Cl` the Potency was “inactive”. For `O=c1ssc(Cl)c1Cl`, the Potency was “inactive”. With `CC(C)O.CC(C)O.OCCN(CCO)CCO.OCCN(CCO)CCO.[Ti]` the Potency was “inactive”. For `CC(=O)OC(c1ccccc1)C(Cl)(Cl)Cl` (stereo not given), the Potency was “inactive”. In the case of `COP(=S)(OC)Oc1cc(Cl)c(Br)cc1Cl`, the Potency is reported as “inactive”. With `ClC1=C(Cl)C2(Cl)C(CBr)CC1(Cl)C2(Cl)Cl` (stereo not given) the Potency was “inactive”. With `O=C1C(I)=CC(=C(c2cc(I)c(O)c(I)c2)c2ccccc2C(=O)O)C=C1I` the Potency was “inactive”. For `CCN(CC)C(=O)N[C@@H]1C=C2c3cccc4[nH]cc(c34)C[C@@H]2N(C)C1`, the Potency was “inactive”. For `CC(C(O)c1ccccc1)N(C)C/C=C/c1ccccc1` (stereo not given), the Potency was “inactive”. In the case of `CCC1(CCC(C)C)C(=O)NC(=O)NC1=O`, the Potency is reported as “inactive”. For `CCOP(=S)(OCC)Oc1ccc(S(C)=O)cc1` (stereo not given), the Potency was “inactive”. For `ClC(Cl)=C(Cl)Cl`, the Potency was “inactive”. Work on `CN(C)C(=S)[S-].CN(C)C(=S)[S-].[Cu+2]` yielded an activity change, negative = inhibition of -106% [at 18.9 µM]. In the case of `O=C(CCl)C(Cl)Cl`, the Potency is reported as 21.9 µM (active). In the case of `CN(C)c1ccc(N=Nc2ccccc2)cc1`, the Potency is reported as “inactive”. For `CO/N=C(/C1=NOCCO1)c1ccccc1Oc1ncnc(Oc2ccccc2Cl)c1F`, the Potency was “inactive”.
